AMA1 RON2 block = qHTS for Inhibitors of AMA1-RON; Towards Development of Antimalarial Drug Lead: Primary Screen; AlphaScreen AMA1-biotinylated RON2 peptide binding; Potency, µM (titrated, usually from 58.2 µM), inactives show at the top dose activity change, negative = inhibition, usual class: inhibitors; actives 0.2% (n = 360,000);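 further: 0% = vehicle wells and -100% = peptide control; nearly all actives have a fitted effect of over 45% in size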
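AMA1 (3D7) with his tag at 25 nM final met compounds first, then biotinylated RON2 peptide at 25 nM; detection used donor plus acceptor beads, 10 µg/mL apiece, read by AlphaScreen after 30 min at room temperature.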
Pf growth 48h = Primary qHTS for delayed death inhibitors of the malarial parasite plastid, 48 hour incubation. P. falciparum luciferase growth in erythrocytes, 48 h. Potency, µM (top dose mostly 28.7 µM), without a hit: at the top dose activity change, negative = inhibition, hits mostly inhibitors. actives 5.9% (n = 310,000); further: on the % scale 0 is the no-effect control and ±100 the full control effect
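Firefly luciferase activity from engineered P. falciparum reports growth; inhibitors lower the luminescent signal. Cultures contained 2% hematocrit erythrocytes at 0.1% final parasitemia.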
HCV inhibitor = qHTS Assay for Inhibitors of Hepatitis C Virus (HCV); Huh7.5.1 HCVcc-Cre infection, luciferase reporter, 44 h; Potency, µM (highest dose often 41.8 µM), for inactives: top-dose activity change, negative = inhibition, usual class: inhibitors; actives 3.4% (n = 340,000); further: on the % scale 0 is the no-effect control and ±100 the full control effect
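Cells (1,000/well) were plated 4 h before compound, then infected with HCVcc-Cre virus (~0.5 moi). After 44 h further culture, infection was read as luciferase luminescence following a 15 min substrate incubation at room temperature.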
NS1 inh = qHTS Assay for Inhibitors of Influenza NS1 Protein Function. actives 0.4% (n = 270,000). Potency, µM (doses to about 46.1 µM), inactives show top-dose activity, positive = more growth; calls by dose curve; further: actives are rising curves; nearly all actives have a fitted effect of over 50% in size
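Growth recovery, yeast-based: influenza A NS1 expressed in S. cerevisiae causes slow growth, and suppressors are detected by OD600. The parent strain without NS1 is used as positive control.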
SARS PLP yeast = qHTS of Yeast-based Assay for SARS-CoV PLP. S. cerevisiae expressing SARS-CoV PLpro, growth rescue. Potency, µM (titrated, usually from 32.9 µM), inactives show at the top dose activity, positive = growth rescue, usual class: activators. actives 0.19% (n = 330,000). AID 485353, 2010; calls by dose curve; further: 0% is about no effect; nearly all actives have a fitted effect of over 55% in size
Pf growth 96h = Primary qHTS for delayed death inhibitors of the malarial parasite plastid, 96 hour incubation | P. falciparum luciferase reporter growth, 96 h | Potency, µM (top dose mostly 28.7 µM), for the others: at the highest dose activity change, negative = inhibition, actives largely listed as inhibitors | actives 6.9% (n = 320,000) | AID 504834, 2011; further: on the % scale 0 is the no-effect control and ±100 the full control effect
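Delayed-death screen, second-generation endpoint: infected erythrocytes, 2% hematocrit, 0.05% parasitemia final; 96 hours at 37 C, 5% CO2; luciferase detection reagent; luminescence decrease equals reduced growth.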
The depositor's hits bear a star; i = inactive; ? = inconclusive; . = no result shown; [ ] = remark or other dose. Most compounds without a hit are left out; they make up all but 12% or so of the library. Unless noted, the call rests on the fitted dose curve; in most records, active means well fitted curve in the direction sought with a large enough effect; inconclusive means small, poorly fitted or top-dose-only effect, or another doubt; inactive means no such curve, though single readings can be large; an effect the other way counts as inactive or inconclusive. Potency means the concentration at half of the fitted maximal effect.

SMILES	AMA1 RON2 block	Pf growth 48h	HCV inhibitor	NS1 inh	SARS PLP yeast	Pf growth 96h
Cc1ccc(S(=O)(=O)N/N=C\c2ccc([N+](=O)[O-])o2)cc1C	-5.1%	-7.6%	8.2%	-9.9%	-2.1%	4.15µM*
Cc1ccc(CCNC(=O)c2coc3nc4ccccc4nc23)cc1	0.2%	-20.8%	5.7%	-2.1%	0.1%	2.62µM*
Cc1cc(NS(C)(=O)=O)c(=O)n(Cc2cccc(F)c2)c1	-2.0%	16.8%	14.6%	-19.0%	-11.8%	2.62µM*
CCC(C(=O)Nc1ccc([N+](=O)[O-])cn1)c1ccccc1 (stereo not given)	-12.1%	-13.2%	9.4%	-35.8%	-6.8%	0.0%
O=S1(=O)C=C(Sc2nc3ccccc3s2)c2ccccc21	20.9%	8.28µM*	5.01µM*	?	-23.0%	.
COC(=O)c1ccc([N+](=O)[O-])c(CS(=O)(=O)c2ccc(Cl)cc2)c1	0.3%	-16.2%	17.3%	1.7%	1.0%	12.1%
NS(=O)(=O)c1ccc(CCNC(=O)c2cc([N+](=O)[O-])ccc2N2CCCCC2)cc1	-7.2%	?	?	1.1%	-0.3%	?
Cc1ccc(Cn2c(C3CCCN3c3nc(-c4cc(Cl)c(N)c(Cl)c4)cs3)nc3cc(C(=O)NCCCO)ccc32)cc1 (stereo not given)	-2.7%	.	1.41µM*	.	.	.
O=C(Nc1cccn(Cc2c(Cl)cccc2Cl)c1=O)c1ccc(Cl)cc1Cl	2.5%	?	11.2µM*	14.1%	-10.7%	7.4%
COc1cc(Br)c(C(C)NC(=O)c2ccccc2)cc1OC (stereo not given)	0.0%	13.1µM*	14.2%	-14.6%	1.2%	11.7µM*
CNC(=S)N(CCc1c(C)[nH]c2ccc(C)cc12)Cc1ccco1	-13.1%	-1.4%	?	5.6%	15.2%	-14.9%
COC(=O)C1=C(C(=O)OC)[C@@H]2N(C)c3ccccc3[C@@]23C[C@@H](C(=O)OC)N(C(=O)CC(C)C)C3=N1	-23.7%	?	-10.5%	7.9%	-1.2%	?
O=C(CN1CCN(c2ccccn2)CC1)N(c1ccccc1)c1ccc2ccccc2c1	-15.8%	11.7µM*	-14.3%	-85.3%	-7.0%	5.22µM*
OC(CCN1CCOCC1)c1ccccc1 (stereo not given)	-7.5%	75.0%	-3.0%	11.2%	-5.6%	121.1%
CCOc1ccc(CCNC(=O)c2cccc(S(=O)(=O)N3CCCC3)c2)cc1OCC	-13.1%	11.7µM*	?	.	1.8%	?
Cc1ccccc1C(=O)OCC(=O)NCc1ccco1	-13.6%	.	-2.6%	.	-0.7%	.
Cc1ccc2[nH]c(=O)c(CN(CCCN(C)C)C(=S)NCCc3ccccc3)cc2c1	0.2%	?	?	5.8%	0.1%	-2.1%
NC(=O)c1ccsc1NC(=O)CCc1ccccc1	5.1%	84.4%	-5.1%	-41.0%	2.3%	-11.0%
CC(=O)c1ccc(N=Nc2ccc(N)cc2)cc1	?	152.3%	?	0.1%	-3.1%	i
Cc1nn(CC(=O)NCCCN2CCC(Cc3ccccc3)CC2)c(=O)c2cc(-c3ccccc3)nn12	-3.6%	?	?	7.6%	25.8%	4.15µM*
Cc1ccc2nc(NC(=O)C3CCN(S(=O)(=O)c4cc([N+](=O)[O-])ccc4Cl)CC3)sc2c1	-9.5%	-0.6%	6.31µM*	?	5.3%	?
COc1ccc(N/N=C(/Oc2ccc([N+](=O)[O-])cc2)C(C)=O)cc1	12.9%	?	4.9%	3.4%	4.6%	11.7µM*
COc1ccccc1NC(=O)C(C)OC(=O)C1CC(=O)N(c2ccc3c(c2)OCCO3)C1 (stereo not given)	24.5%	1.3%	12.3%	0.0%	-8.3%	62.0%
O=C(C(=O)N1CCN(c2ccc(F)cc2)CC1)c1cn(CC(=O)N2CCOCC2)c2ccccc12	-4.8%	-6.1%	12.8%	-10.0%	4.0%	13.1µM*
COc1cccc(-c2nnc(NC(=O)c3ccc(S(=O)(=O)N4CCOCC4)cc3)o2)c1	176.7%	?	12.6µM*	-11.1%	3.5%	106.0%
SMILES	AMA1 RON2 block	Pf growth 48h	HCV inhibitor	NS1 inh	SARS PLP yeast	Pf growth 96h
Cc1nc2ccccc2c(N)c1C(=O)/C=C/c1ccccc1	-10.3%	5.86µM*	11.2µM*	-9.2%	1.6%	?
COc1ccc(-c2csc(NC(=O)CN3C(=O)C4CCCCC4C3=O)n2)c(OC)c1 (stereo not given)	-12.0%	-11.2%	11.2µM*	.	0.0%	?
Cc1ccc(-c2nc(NCCN(C)C)c3ccccc3n2)cc1	-23.7%	?	-25.2%	-20.3%	0.1%	-20.7%
COc1ccc(NC(=O)N(C)C[C@H]2Oc3c(NC(=O)Nc4ccc(C(F)(F)F)cc4)cccc3C(=O)N([C@H](C)CO)C[C@@H]2C)cc1	0.2%	.	6.31µM*	.	11.5%	.
O=S(=O)(c1ccc(Br)s1)N1CCN(c2ccc(F)cc2)CC1	10.5%	?	16.3%	-1.7%	-1.1%	-2.6%
CC(C)C(c1nnnn1Cc1ccco1)N1CCN(c2cccc(Cl)c2)CC1 (stereo not given)	-8.2%	-0.1%	-21.2%	-55.0%	-5.1%	121.1%
Cc1c(Cl)cccc1NC(=O)C[C@H]1Sc2ccccc2NC1=O	.	.	.	0.0%	.	.
COc1cccc(N2CCN(C(=O)C3CCN(S(=O)(=O)c4ccc5c(c4)CC(C)N5C(C)=O)CC3)CC2)c1 (stereo not given)	-2.8%	?	11.2µM*	-1.4%	-5.8%	?
CN(C(=O)CN1C(=O)C2C3CC(C(Br)C3Br)C2C1=O)C1CCCCC1 (stereo not given)	-9.3%	5.86µM*	34.1%	-8.5%	-2.9%	1.0%
CC1(C)S[C@@H]2[C@H](NC(=O)C3(N)CCCCC3)C(=O)N2[C@@H]1C(=O)O	.	.	.	-5.2%	.	.
O=C1c2ccccc2C(c2nnnn2-c2ccc3c(c2)OCCO3)N1Cc1cccs1 (stereo not given)	0.7%	.	.	.	.	.
O=C(NNC(=O)C1CC=CCC1)c1ccccc1Cl (stereo not given)	51.1%	40.9%	25.3%	5.6%	-5.1%	-24.2%
CCOc1ccc(S(=O)(=O)N2CCC(C(=O)OC(C)C(=O)NC3CCCCC3C)CC2)cc1 (stereo not given)	13.9%	8.28µM*	2.4%	.	3.5%	13.1µM*
COc1ccc(/C=C/C(=O)c2nc3ccccc3n2CC(=O)c2ccc(OC)cc2)cc1	17.5%	10.4µM*	-18.2%	20.6%	1.5%	-186.2%
O=C(CN1C(=O)NC2(CCCC2)C1=O)NCCN1C(=O)S/C(=C\c2ccccc2F)C1=O	9.8%	?	0.6%	.	1.8%	4.65µM*
CCN(c1ccccc1)S(=O)(=O)c1cccc(C(=O)NCc2ccncc2)c1	11.6%	-12.5%	?	.	1.8%	0.9%
COc1cc2c(cc1OC)CN(c1ccc(C(F)(F)F)cn1)CC2	-10.7%	19.4%	?	-28.6%	-5.9%	37.9%

Screens as filed in PubChem.
